A short description of test [1]: TOX21_p53_BLA_p2_viability: Viability Assessment in the Tox21 HCT-116 p53 Agonism Beta-lactamase Assay, Phase 2 (AID 2283591).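 Also: actives lower the ATP signal meaning cytotoxicity.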 An outline of the steps: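 Cytotoxicity readout: CellTiter-Glo ATP luminescence, 30 min at room temperature, after the beta-lactamase read. Cells were HCT116 exposed 16 h at 37C to compounds pin-transferred at 217-fold dilution from DMSO stocks.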

Test [2] deals with Cellular tumor antigen p53 (Homo sapiens) (UniProt P04637). In words: TOX21_p53_BLA_p2_ratio: Tox21 HCT-116 p53 Agonism Beta-lactamase Assay, Ratio, Phase 2 (AID 2283592). An outline of the steps:
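An inducible beta-lactamase reporter in HCT116 cells signals p53 pathway activation. After 16 h chemical exposure at 37C, cells load CCF4-AM substrate for 2 h at room temperature; activity is the cleaved/uncleaved emission ratio relative to DMSO.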

Test [3] is described as follows: TOX21_p53_BLA_p3_viability: Viability Assessment in the Tox21 HCT-116 p53 Agonism Beta-lactamase Assay, Phase 3 (AID 2283593).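 Also: cells exposed to compound for 16 h before reading.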 An outline of the steps:
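Cellular ATP was quantified by CellTiter-Glo luminescence, read after 30 min at room temperature. Beforehand, HCT116 cells (4000/well) received compound 5 h post-seeding, 217-fold diluted from DMSO, then incubated 16 h at 37C.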

The target in test [4] is Cellular tumor antigen p53 (Homo sapiens) (UniProt P04637). In words: TOX21_p53_BLA_p3_ratio: Tox21 HCT-116 p53 Agonism Beta-lactamase Assay, Ratio, Phase 3 (AID 2283596). In a few lines: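 HCT116 p53-bla cells (4000/well) given compound in DMSO (217-fold dilution) after 5 h, incubated 16 h at 37C. CCF4-AM substrate 2 h at room temperature; 460/530 nm emission ratio, gain fitted against DMSO.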
Chain of Cellular tumor antigen p53 (Homo sapiens) (P04637 whole entry, looked up): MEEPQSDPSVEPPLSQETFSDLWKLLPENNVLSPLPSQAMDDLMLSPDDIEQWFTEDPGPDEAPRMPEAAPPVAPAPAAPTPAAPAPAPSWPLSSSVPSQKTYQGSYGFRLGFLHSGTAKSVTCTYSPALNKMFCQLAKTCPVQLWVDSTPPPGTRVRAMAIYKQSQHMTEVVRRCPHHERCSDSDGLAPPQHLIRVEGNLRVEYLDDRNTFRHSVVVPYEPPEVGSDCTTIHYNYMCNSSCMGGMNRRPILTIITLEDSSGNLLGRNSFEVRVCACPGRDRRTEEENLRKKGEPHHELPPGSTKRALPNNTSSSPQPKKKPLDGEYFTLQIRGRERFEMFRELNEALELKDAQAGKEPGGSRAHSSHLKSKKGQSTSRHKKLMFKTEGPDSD

Test [5] in a line: TOX21_p53_BLA_p4_viability: Viability Assessment in the Tox21 HCT-116 p53 Agonism Beta-lactamase Assay, Phase 4 (AID 2283597).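 Also: hits lower the luminescence signal meaning cytotoxicity.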 In a few lines:
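Compound exposure of HCT116 cells lasts 16 h at 37C, 5% CO2, with DMSO stocks diluted 217-fold. Cellular ATP is then quantified by CellTiter-Glo luminescence after 30 min at room temperature.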

The target in test [6] is Cellular tumor antigen p53 (Homo sapiens) (UniProt P04637). In words: TOX21_p53_BLA_p5_ratio: Tox21 HCT-116 p53 Agonism Beta-lactamase Assay, Ratio, Phase 5 (AID 2283599). In a few lines:
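Beta-lactamase reporter ratio (blue 460 nm over green 530 nm, 405 nm excitation) after 2 h CCF4-AM loading, in HCT-116 cells exposed 16 h at 37 C to compounds pinned at 217-fold dilution. Increases relative to DMSO baseline scored.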

Test [7] can be described thus: TOX21_p53_BLA_p5_viability: Viability Assessment in the Tox21 HCT-116 p53 Agonism Beta-lactamase Assay, Phase 5 (AID 2283600). An outline of the steps:
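Counter-readout for cytotoxicity: ATP-dependent luminescence from CellTiter-Glo, read in the beta-lactamase wells after 30 min at RT, following a 16 h compound exposure at 37C.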

Test [8] is described as follows: ATG_XTT_Cytotoxicity: Cytotoxicity Assessment in the Attagene TRANS-FACTORIAL HepG2 Assay (AID 2283584).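 As to AC50: XTT signal for cell number as viability in transfected HepG2 cells; cells exposed to compound for 24 h before reading; active means loss of viability signal versus DMSO baseline.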 In a few lines:
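Transfect HepG2 with GAL4-UAS reporter units, dose compound, incubate 24 h, then measure viable cell number by XTT. Fit concentration response against DMSO baseline.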

The test system of test [9] is Thyroperoxidase (TPO), gene 54314. In words: CCTE_Simmons_AUR_rTPO: CCTE's Amplex UltraRed Assay for Thyroperoxidase (TPO) Inhibition, Simmons Lab (AID 2283662).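 Also: potency for loss of signal meaning inhibition of peroxidase activity.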 An outline of the steps:
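Rat thyroid microsomes (5 ug protein) with 25 uM Amplex UltraRed and 300 uM H2O2 in 200 mM phosphate buffer, 30 min at 37C in dark; fluorescence 544/590 nm. Eight concentrations, 5 nM–87.5 uM final, 0.5% DMSO, triplicate biological replicates.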

Test [10] is described as follows: CCTE_Simmons_CellTiterGLO_HEK293T: Viability Assessment in CCTE's Assays for Thyroperoxidase (TPO) Inhibition, Simmons Lab (AID 2283665). An outline of the steps:
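HEK293T cells in DMEM with 1% FBS were dosed with 8 concentrations (5 nM–87.5 uM final, 0.5% DMSO) for 24 hr at 37C; ATP content was read by CellTiter-Glo luminescence, loss-of-signal versus DMSO, three biological replicates.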

The target in test [11] is Luciferin 4-monooxygenase (Photinus pyralis) (UniProt P08659). In words: CCTE_Simmons_QuantiLum_inhib_2: CCTE's Firefly Luciferase Inhibition Assay, Simmons Lab (AID 2283767). An outline of the steps:
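Recombinant firefly luciferase (5 ng/well, 200 mM potassium phosphate with 1 mg/ml BSA) was exposed to 8 concentrations from 5 nM to 87.5 uM (final, 0.5% DMSO) for 30 min at 37C in the dark. Loss of luminescence versus DMSO was read after injecting D-luciferin/ATP-analogue reagent.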

Eight compounds from PubChem BioAssay (EPA / NIEHS) can be followed below.

Inconclusive results are not listed. Calls of active or inactive are those of the source. The calls were made as follows: active = hit-call score of the fitted dose curve at least 0.9, where 1 is the maximum; inconclusive = response in the unintended direction; inactive = score below 0.9.

Chain of Luciferin 4-monooxygenase (Photinus pyralis) (P08659 whole entry, looked up): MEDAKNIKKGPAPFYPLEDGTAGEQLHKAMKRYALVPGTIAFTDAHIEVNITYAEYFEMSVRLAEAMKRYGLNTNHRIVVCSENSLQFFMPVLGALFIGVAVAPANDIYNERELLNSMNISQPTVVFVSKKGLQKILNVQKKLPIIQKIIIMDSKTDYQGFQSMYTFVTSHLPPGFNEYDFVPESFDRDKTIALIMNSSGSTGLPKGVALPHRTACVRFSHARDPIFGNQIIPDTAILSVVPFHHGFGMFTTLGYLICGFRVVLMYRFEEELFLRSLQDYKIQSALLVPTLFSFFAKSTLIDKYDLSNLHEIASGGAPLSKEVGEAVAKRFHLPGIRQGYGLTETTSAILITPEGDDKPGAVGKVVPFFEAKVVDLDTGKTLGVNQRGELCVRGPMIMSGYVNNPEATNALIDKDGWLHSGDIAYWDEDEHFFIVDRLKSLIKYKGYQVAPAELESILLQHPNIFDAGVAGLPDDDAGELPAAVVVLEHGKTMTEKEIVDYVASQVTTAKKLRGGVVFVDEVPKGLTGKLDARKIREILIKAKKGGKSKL

For the compound `CC(O)C#CC(C)O` (centres undefined), the result in [1], in [2], in test [3], in [4], in [5] and in test [6] was inactive. The result in test [7] was inactive.

Usually AC50 stands for the midpoint of the concentration-response curve, whichever way the signal moves. Turning to `CCCCCCCCn1sc(Cl)c(Cl)c1=O`, the AC50 was 31.5 µM (active) in [8]; 85.9 µM (active) in test [1]; 40.7 µM (active) in test [3]; 21.7 µM (active) in [4]; 80.4 µM (active) in test [5]. Besides, the outcome in test [6] and in [7] was inactive.

In the case of `Cc1ccc2c(c1)OCC(=O)CO2`, the compound was classed as inactive in [8], in test [1], in [2], in test [4] and in [5].

For `CC(C)OC(=O)COc1ccc(Cl)cc1Cl`, the compound was classed as inactive in [8], in test [2], in [3], in [4], in [5] and in test [6]. Further, in test [7], the call was inactive.

As for `COC(=O)c1ccc(C=O)cc1`, the call in [8], in test [2], in test [4], in [6] and in test [7] was inactive.

As to `CCOC(=O)C1CC(=O)C(=C(O)C2CC2)C(=O)C1` (centres undefined), the outcome in test [2], in [4], in test [5] and in test [7] was inactive.

With `O=c1[nH]cccc1O`, the result in [8], in test [10] and in [11] was inactive. The AC50 in [9] was 0.115 µM (active).

Take `O=C1c2c(O)ccc(Nc3ccc(CCO)cc3)c2C(=O)c2c([N+](=O)[O-])ccc(O)c21`: the call in test [8], in test [1], in test [2], in [5] and in test [6] was inactive.
